# In PubChem BioAssay (Tox21):
# Values joined by “and” are separate entries in the source; they are usually repeats but may differ in a detail not shown here. Equal values may be shown once. Inconclusive results are not listed. Entries that show only a call come without a potency. The source holds several records for some structures; these can differ, active in one and inactive in another. Active and inactive are the calls of the source. Unless noted, the call rests on the fitted dose curve; in most records, active means well fitted curve in the direction sought with a large enough effect in the repeat runs; inconclusive means weak or mixed curves; inactive means no such curve, though single readings can be large; an effect the other way counts as inactive or inconclusive.
# Assays:
# [1] = qHTS assay to identify small molecule antagonists of the estrogen receptor alpha (ER-alpha) signaling pathway using the BG1 cell line in the presence of 0.1 nM 17-beta-estradiol - cell viability counter screen (AID 1259241); further: nearly all actives have a fitted effect of over 40% in size
# In short: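 Cytotoxicity counter-screen: live-cell protease activity measured by fluorescence (30 min reagent step) in the same wells. Cells were VM7Luc4E2 with endogenous ER-alpha and ERE-driven luciferase, treated 22 hr at 37C alongside 0.1 nM 17beta-estradiol final.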
# [2] = qHTS assay to identify small molecule antagonists of the androgen receptor (AR) signaling pathway using the MDA cell line in the presence of 0.5 nM R1881 - cell viability counter screen (AID 1259242); further: nearly all actives have a fitted effect of over 45% in size
# In short: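 Live-cell protease fluorescence, CellTiter-Fluor, 30 min at 37C. Cells: MDA-kb2, 3,000/well, preincubated 5 hr. Compounds plus 0.5 nM R1881 final, 16 hr, 37C, 0% CO2.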
# [3] = qHTS assay to identify small molecule phospholipidosis (PLD) inducers (AID 1259344; active means well fitted curve in the direction sought with a large enough effect; an effect the other way counts as inactive or inconclusive)
# In short: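 Read-out is LipidTOX Red fluorescence (ex 595/em 615) imaged in HepG2 cells after 24 h compound exposure at 37 C, with Hoechst nuclear counterstain (ex 352/em 461) allowing per-cell normalisation.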
# [4] = qHTS assay to identify small molecule HDAC inhibitors (AID 1259364);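 further: wild-type HCT-116 cells with endogenous class I/II HDAC activity; top concentration of the series differs between compounds; nearly all actives have a fitted effect of over 45% in size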
# In short: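 HCT-116 (wild type), 1,500 cells/well, overnight; compound 2 hr 37C 5% CO2; HDAC-Glo I/II reagent 30 min RT; luminescence readout.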
# [5] = qHTS assay to identify small molecule HDAC inhibitors - cell viability counter screen (AID 1259365); further: series mostly up to about 92 µM; nearly all actives have a fitted effect of over 50% in size
# In short: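 CellTiter-Glo luminescence (30 min, room temperature) reported viability after a 2 h compound exposure at 37 C. Cells: wild-type HCT-116, 1,500 per well, seeded the night before.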
# [6] = qHTS assay to identify small molecule agonists of the sonic hedgehog signaling (Shh) pathway - cell viability counter screen (AID 1259366); further: nearly all actives have a fitted effect of over 50% in size; further: potency means the concentration at half of the fitted maximal effect
# In short: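 Cytotoxicity counter screen: CellTiter-Fluor reagent added after 23 h compound exposure, then 1 h at 37C and fluorescence read. Cells were 3T3 Gli1-Luc, seeded 2,000 per well and dosed 4 h post-plating.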
# [7] = qHTS assay to identify small molecule antagonists of the sonic hedgehog signaling (Shh) pathway - cell viability counter screen (AID 1259367); further: nearly all actives have a fitted effect of over 55% in size; further: potency means the concentration at half of the fitted maximal effect
# In short: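 Fluorescence read-out (CellTiter-Fluor, 1 hr at 37C) taken after 23 hr compound treatment of 3T3 Gli1-Luc cells stimulated with conditioned medium. Cells were seeded at 2,000 per well and pre-incubated 4 hr.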
# [8] = qHTS assay to identify small molecule agonists of the sonic hedgehog signaling (Shh) pathway (AID 1259368; calls by dose curve;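 further: NIH/3T3-derived 3T3Gli1-Luc cells carrying a stable Gli1-driven firefly luciferase reporter; series mostly up to about 92 µM; nearly all actives have a fitted effect of over 15% in size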)
# In short: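 Read-out: firefly luciferase luminescence from a Gli1 response element reporter stably integrated in NIH/3T3-derived 3T3Gli1-Luc cells, measured 30 min at room temperature after reagent addition. Compound exposure lasted 24 hr at 37 C, 5% CO2.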
# [9] = qHTS assay to identify small molecule antagonists of the sonic hedgehog signaling (Shh) pathway (AID 1259369; calls by dose curve; further: nearly all actives have a fitted effect of over 45% in size; further: potency means the concentration at half of the fitted maximal effect)
# In short: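 Luminescence readout: firefly Luc under Gli1 response element in 3T3Gli1-Luc cells (NIH/3T3 clone). Antagonist mode, stimulation by conditioned medium; compound exposure 24hr at 37 C, 5% CO2.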
# [10] = molecular target: Estrogen receptor beta (Homo sapiens) (UniProt Q92731); test: qHTS assay to identify small molecule agonists of the estrogen receptor beta (ER-beta) signaling pathway (AID 1259377; active means well fitted activation curve with a large enough effect in the signal ratio in the repeat runs, not every such curve was filed as active; the % refers to the signal ratio)
# In short: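 Ratiometric beta-lactamase FRET read-out came after 2 h substrate loading at room temperature. It followed 16 h compound treatment at 37C of GripTite HEK293T cells carrying a UAS-bla reporter, plated in 2% charcoal-stripped FBS medium.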
# [11] = qHTS assay to identify small molecule agonists of the androgen receptor (AR) signaling pathway in the presence of an antagonist - cell viability counter screen (AID 1259379);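 further: MDA-kb2 human breast cancer cells carrying an MMTV luciferase reporter; series mostly up to about 92 µM; nearly all actives have a fitted effect of over 25% in size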
# In short: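 Viability counter screen: CellTiter-Fluor fluorescence, measured in the same wells as the luciferase read-out. MDA-kb2 cells, 3,000/well, with nilutamide at 3.0uM final and compounds at 15 concentrations, 16 hr at 37C, 0% CO2.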
# [12] = qHTS assay to identify small molecule antagonists of the estrogen receptor beta (ER-beta) signaling pathway - cell viability counter screen (AID 1259382); further: nearly all actives have a fitted effect of over 55% in size; further: potency means the concentration at half of the fitted maximal effect;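 on activity change, negative = cytotoxicity: HEK293T cells carrying ER-beta-UAS-bla reporter stimulated with estradiol; series mostly up to about 92 µM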
# In short: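 Luminescent ATP read-out (CellTiter-Glo, 30 min, RT) taken in the same wells as the bla reporter assay. HEK293T ER-beta-UAS-bla cells in 2% charcoal-stripped FBS were exposed to compounds with 1nM E2 for 16 hr at 37C.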
# [13] = molecular target: Androgen receptor (Homo sapiens) (UniProt P10275); test: qHTS assay to identify small molecule antagonists of the androgen receptor (AR) signaling pathway using the MDA cell line in the presence of 0.5 nM R1881 (AID 1259243); further: nearly all actives have a fitted effect of over 50% in size
# In short: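 MDA-kb2, MMTV-luc (AR/GR elements); 3,000 cells/well; cpd + 0.5 nM R1881 final; 16 hr 37C, 0% CO2; ONE-Glo 30 min RT; luminescence.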
# [14] = molecular target: Estrogen receptor (Homo sapiens) (UniProt P03372); test: qHTS assay to identify small molecule antagonists of the estrogen receptor alpha (ER-alpha) signaling pathway using the BG1 cell line in the presence of 0.1 nM 17-beta-estradiol (AID 1259244); further: nearly all actives have a fitted effect of over 50% in size
# In short: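 Luminescence after ONE-Glo (30 min, room temperature) measured ERE-luciferase activity in VM7Luc4E2 cells treated 22 h with compound and 0.1 nM final 17beta-estradiol as stimulator.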
# [15] = qHTS assay to identify small molecule agonists of the estrogen receptor beta (ER-beta) signaling pathway - cell viability counter screen (AID 1259380); further: nearly all actives have a fitted effect of over 30% in size; further: potency means the concentration at half of the fitted maximal effect
# In short: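 Luminescence read-out (CellTiter-Glo, 30 min, room temp) taken in the same wells as the beta-lactamase reporter assay; ER-beta-UAS-bla HEK293T cells exposed to DMSO-dissolved compounds for 16 hr at 37C in 2% charcoal-stripped FBS medium.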
# [16] = molecular target: Androgen receptor (Homo sapiens) (UniProt P10275); test: qHTS assay to identify small molecule agonists of the androgen receptor (AR) signaling pathway in the presence of an antagonist (AID 1259381; calls by dose curve; further: nearly all actives have a fitted effect of over 15% in size)
# In short: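 Luciferase read-out (ONE-Glo, 30min room temperature) in MDA-kb2 MMTV-reporter cells; agonist mode run in presence of AR antagonist nilutamide, 3.0uM final. Compounds tested as 15-point series, 16hr exposure at 37C, 0% CO2.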
# [17] = molecular target: Estrogen receptor (Homo sapiens) (UniProt P03372); test: qHTS assay to identify small molecule agonists of the estrogen receptor alpha (ER-alpha) signaling pathway in the presence of an antagonist (AID 1259383; calls by dose curve; further: top concentration of the series differs between compounds; nearly all actives have a fitted effect of over 15% in size)
# In short: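 Luciferase luminescence (ONE-Glo, 30min at room temperature) measured in VM7Luc4E2 cells after 22hr compound exposure at 15 concentrations, with 10.0nM ICI-182,780 final present; cells express endogenous ER-alpha and carry four EREs upstream of luciferase.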
# [18] = qHTS assay to identify small molecule agonists or antagonists of the thyroid stimulating hormone receptor (TSHR) signaling pathway - wild type cell line counter screen (AID 1259384; calls by dose curve)
# In short: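 Wild-type Hek293 cells, 800/well, 18 h at 37C, then compound with Ro20-1724 for 30 min RT. cAMP by HTRF (cAMP-d2/anti-cAMP cryptate), 1 h RT, fluorescence read. 15 concentrations, triplicates.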
# [19] = molecular target: Thyrotropin receptor (Homo sapiens) (UniProt P16473); test: qHTS assay to identify small molecule antagonists of the thyroid stimulating hormone receptor (TSHR) signaling pathway (AID 1259385; calls by dose curve; further: nearly all actives have a fitted effect of over 20% in size)
# In short: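 TSHR-HEK293 cells (800/well) plated 18 h, then compounds with Ro20-1724 and TSH at 1.5 ng/mL final, 30 min at room temperature. cAMP quantified by HTRF (cAMP-d2/anti-cAMP-cryptate, 1 h); 15 concentrations in triplicate.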
# Androgen receptor (Homo sapiens), sequence (P10275 whole entry, looked up): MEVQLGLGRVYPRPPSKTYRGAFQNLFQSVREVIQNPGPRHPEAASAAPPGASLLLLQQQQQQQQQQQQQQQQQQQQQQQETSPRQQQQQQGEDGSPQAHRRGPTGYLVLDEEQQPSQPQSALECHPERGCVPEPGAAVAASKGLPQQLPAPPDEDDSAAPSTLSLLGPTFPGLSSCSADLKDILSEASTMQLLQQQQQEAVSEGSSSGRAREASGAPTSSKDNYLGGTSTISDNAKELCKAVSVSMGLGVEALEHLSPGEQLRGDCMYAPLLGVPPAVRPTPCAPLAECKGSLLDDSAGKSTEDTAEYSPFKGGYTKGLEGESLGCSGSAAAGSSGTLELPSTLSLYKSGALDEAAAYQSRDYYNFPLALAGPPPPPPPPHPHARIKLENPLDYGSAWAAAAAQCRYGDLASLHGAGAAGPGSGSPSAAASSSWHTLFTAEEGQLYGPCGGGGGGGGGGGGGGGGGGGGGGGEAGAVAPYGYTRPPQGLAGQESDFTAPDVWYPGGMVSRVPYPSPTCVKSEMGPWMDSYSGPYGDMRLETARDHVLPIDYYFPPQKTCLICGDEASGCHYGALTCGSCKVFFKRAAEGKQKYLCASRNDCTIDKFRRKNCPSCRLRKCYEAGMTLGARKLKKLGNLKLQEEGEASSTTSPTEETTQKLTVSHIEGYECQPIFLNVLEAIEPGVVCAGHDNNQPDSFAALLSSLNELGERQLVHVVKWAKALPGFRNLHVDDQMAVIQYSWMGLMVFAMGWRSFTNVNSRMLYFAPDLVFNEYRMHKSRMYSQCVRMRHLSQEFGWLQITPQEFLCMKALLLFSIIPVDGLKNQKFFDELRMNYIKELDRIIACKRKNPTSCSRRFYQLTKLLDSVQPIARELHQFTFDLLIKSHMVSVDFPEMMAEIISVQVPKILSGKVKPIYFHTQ
# Estrogen receptor beta (Homo sapiens), sequence (Q92731 whole entry, looked up): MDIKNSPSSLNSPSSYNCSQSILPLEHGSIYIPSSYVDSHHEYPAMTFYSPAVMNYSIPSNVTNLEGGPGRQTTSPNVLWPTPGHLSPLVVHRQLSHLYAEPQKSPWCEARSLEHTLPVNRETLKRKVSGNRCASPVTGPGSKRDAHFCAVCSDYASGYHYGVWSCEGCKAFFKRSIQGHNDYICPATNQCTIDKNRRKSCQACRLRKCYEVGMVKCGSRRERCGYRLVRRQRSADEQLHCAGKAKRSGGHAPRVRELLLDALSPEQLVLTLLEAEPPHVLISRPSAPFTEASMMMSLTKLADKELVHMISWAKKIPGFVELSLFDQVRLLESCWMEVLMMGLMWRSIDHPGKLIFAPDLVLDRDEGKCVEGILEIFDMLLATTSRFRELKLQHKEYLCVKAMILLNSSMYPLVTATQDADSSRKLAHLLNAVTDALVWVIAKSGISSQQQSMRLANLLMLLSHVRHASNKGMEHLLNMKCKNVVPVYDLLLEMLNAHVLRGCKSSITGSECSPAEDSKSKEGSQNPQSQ
# Thyrotropin receptor (Homo sapiens), sequence (P16473 whole entry, looked up): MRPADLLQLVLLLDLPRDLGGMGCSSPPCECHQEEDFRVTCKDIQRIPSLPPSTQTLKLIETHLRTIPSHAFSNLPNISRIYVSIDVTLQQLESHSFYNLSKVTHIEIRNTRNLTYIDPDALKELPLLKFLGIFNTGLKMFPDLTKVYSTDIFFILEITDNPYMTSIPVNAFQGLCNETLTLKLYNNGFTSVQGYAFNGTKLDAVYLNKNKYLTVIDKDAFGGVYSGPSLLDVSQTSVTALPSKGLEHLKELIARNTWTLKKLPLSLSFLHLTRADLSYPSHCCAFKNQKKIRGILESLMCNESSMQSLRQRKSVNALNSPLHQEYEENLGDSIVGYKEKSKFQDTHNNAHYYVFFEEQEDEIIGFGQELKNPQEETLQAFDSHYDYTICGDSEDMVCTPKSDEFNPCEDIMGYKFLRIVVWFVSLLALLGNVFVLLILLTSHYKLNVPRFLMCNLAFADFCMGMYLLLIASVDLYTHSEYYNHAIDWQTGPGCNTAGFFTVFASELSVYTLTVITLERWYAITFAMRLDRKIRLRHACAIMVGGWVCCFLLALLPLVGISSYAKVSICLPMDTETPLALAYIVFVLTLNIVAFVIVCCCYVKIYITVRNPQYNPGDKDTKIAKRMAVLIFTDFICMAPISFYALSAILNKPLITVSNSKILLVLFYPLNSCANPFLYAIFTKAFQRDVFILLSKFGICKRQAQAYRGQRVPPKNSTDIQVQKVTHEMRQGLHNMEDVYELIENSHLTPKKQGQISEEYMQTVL
# Estrogen receptor (Homo sapiens), sequence (P03372 whole entry, looked up): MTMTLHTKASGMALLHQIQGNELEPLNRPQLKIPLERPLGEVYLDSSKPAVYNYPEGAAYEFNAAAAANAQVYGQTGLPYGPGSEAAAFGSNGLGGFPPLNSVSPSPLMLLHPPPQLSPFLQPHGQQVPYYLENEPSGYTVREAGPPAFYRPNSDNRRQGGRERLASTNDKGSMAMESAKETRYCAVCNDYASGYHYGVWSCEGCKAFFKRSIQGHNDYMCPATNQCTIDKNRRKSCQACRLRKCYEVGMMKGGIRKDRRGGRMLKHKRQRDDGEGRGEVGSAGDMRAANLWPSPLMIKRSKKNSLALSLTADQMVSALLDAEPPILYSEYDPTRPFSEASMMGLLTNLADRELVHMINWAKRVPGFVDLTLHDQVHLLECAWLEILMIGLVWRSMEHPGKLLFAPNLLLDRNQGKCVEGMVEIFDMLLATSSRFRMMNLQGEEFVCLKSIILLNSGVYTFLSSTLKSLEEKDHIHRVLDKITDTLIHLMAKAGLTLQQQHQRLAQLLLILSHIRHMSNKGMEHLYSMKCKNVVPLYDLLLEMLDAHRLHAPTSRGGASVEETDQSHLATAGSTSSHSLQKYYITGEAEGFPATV
SMILES,Potency [1],Potency [2],outcome [3],Potency [4],Potency [5],Potency [6],Potency [7],Potency [8],Potency [9],Potency [10],Potency [11],Potency [12],Potency [13],Potency [14],Potency [15],outcome [16],Potency [17],Potency [18],Potency [19],"activity change, negative = cytotoxicity [15]"
OCc1ccc(Cl)cc1Cl,inactive,inactive,inactive,inactive,inactive,inactive,inactive,inactive,inactive,inactive,inactive,inactive,–,–,–,–,–,–,–,–
Nc1nc(N)c2nc(-c3ccccc3)c(N)nc2n1,inactive,inactive,inactive,inactive,–,–,inactive,inactive,24.6 µM (active) and 30.6 µM (active),–,inactive,inactive,inactive,inactive,69.4 µM (active) and inactive,inactive,inactive,inactive,inactive,–
CCCCCCCCCCCC(=O)N(C)CC(=O)O,inactive,inactive,–,inactive,inactive,inactive,inactive,inactive,inactive,inactive,inactive,inactive,–,inactive,–,–,inactive,inactive,–,-3.5% [at 8.39 µM] (inactive)
COC(=O)CCCCC(=O)OC,inactive,inactive,–,inactive,inactive,inactive,inactive,inactive,–,–,inactive,inactive,–,inactive,inactive,–,inactive,–,–,–
CCCCC(=O)O,inactive,inactive,inactive,inactive,–,inactive,inactive,inactive,–,inactive,inactive,inactive,–,inactive,inactive,–,inactive,inactive,inactive,–
OCC(CO)(CO)CO,inactive,inactive,–,inactive,inactive,inactive,inactive,inactive,–,inactive,inactive,inactive,–,inactive,inactive,–,inactive,inactive,–,–
OC1CCCCC1,inactive,inactive,–,inactive,–,inactive,inactive,inactive,–,–,inactive,inactive,–,inactive,inactive,–,inactive,inactive,inactive,–
CC(CN1c2ccccc2Sc2ccccc21)N(C)C (stereo not drawn),inactive,inactive,inactive,inactive,inactive,61.8 µM (active) and 30.6 µM (active) and inactive,27.6 µM (active) and inactive,inactive,–,inactive,inactive,24.6 µM (active) and 21.7 µM (active) and 16.8 µM (active),–,–,–,–,–,inactive,–,–
CC(C)(C)NC[C@H](O)COc1nsnc1N1CCOCC1,inactive,inactive,inactive,inactive,–,inactive,inactive,inactive,inactive,–,inactive,inactive,–,–,inactive,–,–,–,–,–
O=C1C(N(CO)C(=O)NCO)N(CO)C(=O)N1CO (stereo not drawn),inactive,inactive,–,inactive,–,inactive,inactive,inactive,–,inactive,inactive,inactive,–,inactive,inactive,–,inactive,inactive,–,–
